Most compounds without a hit are left out; they make up all but 32% or so of the library.
PostGolgi ctrl = growth inhibition of yeast control strain, primary screen, counter-screen for post-Golgi transport modulator project; inhibition, % at 10 µM; actives 5% (n = 98,000); efflux-deficient yeast background strain, growth absorbance A615, 16 h
CYP2C19 inh = blockers of cytochrome P450 2C19 activity – biochemical, luminescence, ADME assay, primary screen. actives 21% (n = 96,000). inhibition, % at 5 µM. P33261. CYP2C19 Supersomes, luciferin-H EGE luminescence, 30 min. AID 778, 2007;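 active = CYP2C19 inhibition above a set limit at 5 µM in the primary screen, cut at about 50% in these data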
Target sequence (P33261 whole entry, looked up): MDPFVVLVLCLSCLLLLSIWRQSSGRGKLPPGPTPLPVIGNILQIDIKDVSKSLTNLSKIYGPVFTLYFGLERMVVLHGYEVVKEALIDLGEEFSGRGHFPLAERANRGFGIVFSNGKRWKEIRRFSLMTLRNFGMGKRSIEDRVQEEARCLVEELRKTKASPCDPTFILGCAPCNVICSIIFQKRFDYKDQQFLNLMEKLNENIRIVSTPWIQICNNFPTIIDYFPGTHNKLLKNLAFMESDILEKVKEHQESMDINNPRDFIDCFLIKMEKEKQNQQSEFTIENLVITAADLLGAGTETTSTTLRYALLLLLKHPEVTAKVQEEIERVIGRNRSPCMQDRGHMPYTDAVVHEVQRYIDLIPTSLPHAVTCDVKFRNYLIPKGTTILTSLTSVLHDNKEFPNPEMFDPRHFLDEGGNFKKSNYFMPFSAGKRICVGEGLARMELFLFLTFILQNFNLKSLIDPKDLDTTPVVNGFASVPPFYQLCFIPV
CYP2C9 inhib = blockers of cytochrome P450 2C9 activity – biochemical, luminescence, ADME assay, primary screen; CYP2C9 Supersomes, luciferin-H conversion; actives 20% (n = 96,000); P11712; inhibition, % at 5 µM;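 active = blocking of liver enzyme CYP2C9 beyond about 50% at 5 µM, limit read from the data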
CYP2C19 act = human CYP2C19 activators, primary screen, biochemical, luminescence; Cytochrome P450 2C19 (Homo sapiens), P33261; recombinant CYP2C19, luciferin-H EGE luminescence; stronger effect = higher value; 0 = fully inhibited enzyme, 1 = untreated enzyme; activation factor at 5 µM; 96,000 tested, under 10 active;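 active = activation factor of at least 2 at 5 µM in the primary screen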
CYP2C9 activ = human CYP2C9 activators, primary screen, biochemical, luminescence | recombinant CYP2C9, luciferin-H conversion; stronger effect = higher value; factor 1 = untreated enzyme, 0 = blocked | actives 1.4% (n = 96,000) | activation factor at 5 µM;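 active = activation factor of 2 or more for CYP2C9 at a 5 µM dose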
PostGolgi yeast = phenotypic screen on post-Golgi transport, primary screen | post-Golgi transport phenotypic cell assay | inhibition, % at 10 µM | actives 0.9% (n = 98,000);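 note: yeast cells grown in 1536-well plates; yeast grown about 18 h at 30C before absorbance read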
A number is an active result; n = inactive; x = no result given. Cut-off read from the data, not from the text of the source, unless noted: active = inhibition above about 30%; inactive = the rest.

SMILES | PostGolgi ctrl | CYP2C19 inh | CYP2C9 inhib | CYP2C19 act | CYP2C9 activ | PostGolgi yeast
Nc1cc(OC(=O)c2cccs2)nn1S(=O)(=O)c1ccccc1 | n | n | n | n | n | n
CCCc1ccc2c(N)c(C#N)sc2n1 | x | 89.8 | n | n | n | x
COc1ccc(/C=N\NC(=O)COc2ccc(C(C)(C)C)cc2)cc1Cn1nc(C)cc1C | n | 53 | 95 | n | n | n
COc1ccc2c(C)cc(SCC(=O)Nc3c(C)n(C)n(-c4ccccc4)c3=O)nc2c1 | n | n | n | n | n | n
COC(=O)NCC1(C)CC(NC(=O)OC)CC(C)(C)C1 (configuration not stated) | n | 77 | n | n | n | n
CC1C(=O)C(C)C(c2ccc3c(c2)OCO3)NC1c1ccc2c(c1)OCO2 (configuration not stated) | 35.4 | 97.4 | 72.5 | n | n | n
Cc1nc(NCC2CCCO2)c2nnn(Cc3ccccc3Cl)c2n1 (configuration not stated) | n | 56.3 | n | n | 2.2 | n
Cc1ccc(CNc2ccc(Cl)cc2[N+](=O)[O-])cc1 | n | n | n | n | n | n
Cc1ccccc1-c1cc(C(=O)Nc2sc(C)c(C)c2C(N)=O)c2ccccc2n1 | 39 | 69 | 98 | n | n | n
COc1ccc(C2CC(c3ccc(OC)cc3)n3nc(N)nc3N2)cc1 (configuration not stated) | x | n | n | n | n | x
CCCCC(=O)NC1(C(F)(F)F)C(=O)Nc2c1c(=O)[nH]c(=O)n2Cc1ccco1 (configuration not stated) | n | n | n | n | n | n
CCn1c2ccccc2c2cc(NC(=O)CSc3nnc(-c4cccc(C)c4)o3)ccc21 | n | 63.4 | 64.2 | n | n | n
Cc1cc(C)n(C(=O)C2CCCN2S(=O)(=O)c2ccc(Cl)cc2)n1 (configuration not stated) | n | n | n | n | n | n
COCCN1Cc2cccc(C(=O)Nc3cc(C)cc(C)c3)c2C1=O | n | n | n | n | n | n
O=C(OCC#CCSc1nnc(-c2ccccc2)o1)c1cccs1 | n | n | n | n | n | n
O=C(CC1Oc2ccccc2NC1=O)NCCCN1CCCC1=O (configuration not stated) | n | n | n | n | n | n
O=C(OCCN=C1NS(=O)(=O)c2ccccc21)c1ccncc1 | n | n | 78 | n | n | n
COc1cc(CNC2CCC(C)C2)cc(OC)c1 (configuration not stated) | n | 62 | n | n | n | n
COc1ccc(N(C(=O)c2ccc(Cl)cc2)C2=CC3CCC(C2)N3C)cc1 (configuration not stated) | n | n | n | n | n | n
Cc1ccn2cc(CCNS(=O)(=O)c3ccc4c(c3)OCCO4)nc2c1 | n | 79 | n | n | n | n
COCCNC(=O)CSc1nnc2c(Cl)cc(Cl)cn12 | n | n | n | n | n | n
O=[N+]([O-])c1cc(Br)c(O)c(/C=N/Nc2nnnn2-c2cccc3ccccc23)c1 | n | 90.6 | 100.1 | n | n | n
O=C(Nc1nnc(-c2ccccc2Cl)o1)c1ccc(S(=O)(=O)N2CCCCCC2)cc1 | n | n | 54 | n | n | n
CCOc1cccc(OCCCCN2CCOCC2)c1 | n | n | n | n | n | n
CN1C(=O)c2cccc(NCCCN3C(=O)c4ccccc4C3=O)c2C1=O | n | n | n | n | n | n
SMILES | PostGolgi ctrl | CYP2C19 inh | CYP2C9 inhib | CYP2C19 act | CYP2C9 activ | PostGolgi yeast
COc1ccc(Cl)cc1-n1c(C)cc(C(=O)O)c1C | n | n | n | n | n | n
CCOc1cc(N2CCOCC2)c(OCC)cc1NC(=O)CN1C(=O)NC2(CCc3ccccc32)C1=O (configuration not stated) | n | n | n | n | n | n
Cc1ccc(C)c(NS(=O)(=O)c2ccc(NC(=O)c3ccco3)cc2)c1 | n | x | x | x | x | n
Cc1csc2ncc(C(=O)NCCc3ccccc3)c(=O)n12 | n | 54 | n | n | n | n
Cc1cc(C)cc(NC(=O)CSc2nnc(Cc3cccn3C)n2-c2ccc(F)cc2)c1 | n | n | n | n | n | n
CCOC(=O)/C(=C/c1c2ccccc2cc2ccccc12)NC(=O)c1ccccc1 | n | n | n | n | n | n
CCOc1cccc2c1OC1(C)CC2NC(=O)N1c1cccc(Cl)c1 (configuration not stated) | n | n | n | n | n | n
O=S(=O)(c1ccccc1)N1CCC(n2nnc3cc(F)ccc32)CC1 | n | n | n | n | n | n
COc1ccc(S(=O)(=O)N2CCC(N3CCN(c4ccccc4)CC3)CC2)cc1 | n | n | n | n | n | n
C=CCc1cccc(CNc2nc3ccccc3n2C(C)C)c1O | 47 | n | n | n | n | n
CCn1c(CCNC(=O)c2ccccc2Cl)n[nH]c1=S | n | n | n | n | n | n
NC(=O)C1CCN(c2ccc(C(F)(F)F)cc2[N+](=O)[O-])CC1 | n | x | x | x | x | n
O=S(=O)(Cc1nc2ccccc2s1)c1ccccc1 | n | n | n | n | 2.3 | n
c1csc(-c2nc3nc4ccccc4nc3n2Cc2ccc3c(c2)OCO3)c1 | 43.5 | 90.1 | 96.3 | n | n | n
CS(=O)(=O)N(CC(=O)NC1CC2CCC1C2)c1cccc(C(F)(F)F)c1 (configuration not stated) | 31 | n | n | n | n | n
CC(=O)c1cccc(NC(=O)CN2C(=O)C3C4C=CC(C4)C3C2=O)c1 (configuration not stated) | n | 95 | 72 | n | n | n
COc1cc(OC)c(-c2nn3c(-c4ccncc4)nnc3s2)cc1OC | x | n | n | n | n | x
CCC(C)NC(=O)C1=C(C)C(=O)OC12CCC(C)CC2 (configuration not stated) | n | 82 | n | n | n | n
CCCC12CN3CC(C)(CN(C1)C3c1ccc3c(c1)OCO3)C2=O (configuration not stated) | n | 73 | n | n | n | n
COC(=O)C1CCN(S(=O)(=O)c2ccc(OC)cc2)CC1 | n | 89.0 | n | n | n | n
COc1cc(S(=O)(=O)N2CCOCC2)ccc1NC(=O)CSc1nnc(N)s1 | n | n | n | n | n | n
CCn1cc(/C=N/NC(=O)c2ccc3c(c2)OCO3)c(C)n1 | n | n | n | n | n | n
CCOC(=O)c1cnn(CC2CCCCC2)c1N | n | 60.5 | 92.4 | n | n | n
Cc1c(CN(C)CCc2ccccc2)c(=O)n(-c2ccccc2)n1C | n | n | n | n | n | n
CC(=O)Nc1ccc(OCC(O)CN2CCN(S(=O)(=O)c3ccc(NC(C)=O)cc3)CC2)cc1 (configuration not stated) | n | n | 70 | n | n | n
CCOC(=O)c1ccc(NC(=O)c2cc(S(=O)(=O)N3CCOCC3)ccc2O)cc1 | n | n | n | n | n | n
CCCNC(=O)C(CC)NS(=O)(=O)c1ccc(OC)cc1 (configuration not stated) | n | n | n | n | n | n
Oc1ccc(-c2[nH]ncc2-c2cccc3cccnc23)c(O)c1 | n | 54 | 53 | n | n | n
Cc1ccc2c(c1)[nH]c1c(N3CCN(Cc4ccc5c(c4)OCO5)CC3)ncnc12 | x | 82 | 93 | n | n | x
O=C(CSc1nnc(C2COc3ccccc3O2)o1)NC1CCCCC1 (configuration not stated) | n | 50 | 58 | n | n | n
